From PubChem
The entries come from a sample that favours hits as a whole.
Pf Dd2 inh = Plasmodium falciparum Dd2 growth inhibition. P. falciparum Dd2 growth, SYBR Green, 72 h. Potency, µM (top dose mostly 28.9 µM), for inactives: at the highest dose activity, negative = inhibition, most hits filed as inhibitors. 120,000 compounds, 4.3% hits. AID 1347417; active means well fitted inhibition curve with a large enough effect;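 further: plate controls were DMSO vehicle for no effect and reference drug for full effect; nearly all actives have a fitted effect of over 65% in size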
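Readout: SYBR Green fluorescence, 485 nm excitation, 535 nm emission, after ~16 h lysis at 37C. Before that, Dd2-infected red cells (2.5% hematocrit) grew 72 h with compound, 29 uM top final concentration.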
* hit, by the source's call; i = inactive; [ ] = another dose, or the depositor's remark. Potency means the concentration at half of the fitted maximal effect.

SMILES	Pf Dd2 inh
COc1ccc(OC)c(C(=O)CN2C(=O)N(c3cc(C)cc(C)c3)S(=O)(=O)c3ccccc32)c1	10µM*
CCC(=O)N1Cc2ccccc2CC2(CCCCN2Cc2ccccn2)C1 (configuration not stated)	-19%
CCC(CC)C(=O)NC[C@H]1O[C@@H](CC(=O)NC(C)C)[C@H](O)[C@@H]1O	31%[44.1 µM]
O=C(N1CCC(Cc2nc(C3CCOCC3)no2)CC1)C1(c2ccccc2)CC1	10%
CNC(=O)[C@@H]1CN(C(=O)CCc2cc(OC)no2)C[C@H]1c1n[nH]c(C)n1	6%
O=C(Nc1ccc2nc(SCCOc3ccccc3Cl)sc2c1)c1cccs1	2.8µM*
O=C1NC(=NC2CCCCC2)C2(CCCN(Cc3cccnc3)C2)N1c1cccnc1 (configuration not stated)	5%
CCN1C(=O)C2(CCN(S(=O)(=O)c3cccc(C)c3)CC2)c2ccccc21	i
COc1ccc(-c2nc(C)nc3c2CN([S+](=O)([O-])c2cccc(OC)c2)CC3)cc1	-7%
CCN(CC)Cc1ccc2c(c1)CN(C(=O)c1cncc(Br)c1)CCO2	8.9µM*
Cc1nc2c(c(-c3ccc(Cl)cc3)n1)CN(C(=O)c1ccc(C(F)(F)F)cc1)CC2	i
FC(F)Oc1ccccc1CN(CC1CCN(C2CCCC2)CC1)CC1CCCO1 (configuration not stated)	7.1µM*
COc1ccc(NC(=O)C2CCCN(c3cnccn3)C2)c(OC)c1 (configuration not stated)	32%
O=C1NCc2ccccc2CC12CCCN2Cc1ccc(O)cc1 (configuration not stated)	-23%
C[S+](=O)([O-])c1ccc(-c2nc(C(=O)NCc3cccnc3)n3ccccc23)cc1	-14%
COc1ccc(C(=O)N2CCC3(CC2)NC(=O)N(Cc2ccc(C)cc2)C3=O)cc1	i
O=C1Nc2ccc(-c3cccc(C(F)(F)F)c3)cc2C(=O)N2CCN(C(=O)[C@@H]3CSCN3)C[C@H]12	i
COCCN1CCCN(C(=O)c2cc(C)ccc2C)c2ccccc21	10µM*
Cc1ccc(-c2nnc(Nc3ccccc3)c3ccccc23)cc1S(=O)(=O)N1CCN(C)CC1	-11%
O=C1[C@@H]2C[C@@H](O)CN2C2(CN(C3CCCCC3)C2)C(=O)N1Cc1ccccc1Cl	i
CC(C)c1nc2c(c(-c3ccc(O)cc3)n1)CN(C(=O)C1CCCC1)CC2	i
CN(Cc1ccccc1)C(=O)[C@@H]1Cc2nc[nH]c2CN1C	-21%[44.1 µM]
COc1ccc(Cl)cc1NC(=O)CCC1CCCN(S(=O)(=O)C2CC2)C1 (configuration not stated)	-27%
O=C1CCCCCN1C1CCN(Cc2ccsc2)CC1	7.1µM*
Cc1cnc(C2CCN(S(C)(=O)=O)C2)n1C(C)C (configuration not stated)	-1%
SMILES	Pf Dd2 inh
CC(C)(C)NC(=O)N1CCC2(CC1)C(=O)N(CC(=O)NCCc1ccccc1)CN2c1ccccc1	-15%
COc1ccc(-c2noc([C@@H]3CCCN3C(=O)c3ccc(C(C)(C)C)cc3)n2)cc1	i
CC(C)c1noc(CC2CCN(C(=O)c3ccc(F)cc3)CC2)n1	17%
CN1C(=O)C(CC(=O)NCC2CCN(Cc3cccc(F)c3)CC2)=C2CCCCC21 (configuration not stated)	i
COc1cccc(N2CC(C(=O)NCCOc3ccccc3)NC2=O)c1 (configuration not stated)	12%
Cc1ccc(C)c(CN2CCn3c(nn(Cc4ccccc4C)c3=O)C2=O)c1	-17%
CCC(=O)N1CCc2c(C(=O)NCc3cccc(F)c3)cccc21	i
COc1ccc(CN2CCn3c(nn(-c4ccc(C(F)(F)F)cc4)c3=O)C2)cc1	-7%
O=C(Nc1ccc2c(N3CCCC3)ncnc2c1)c1ccccc1Br	13µM*
CC1=C(C(=O)Nc2cc(Cl)ccc2C)C(c2ccccc2F)n2ncnc2N1 (configuration not stated)	10%
CCc1noc(-c2nc(Cc3cccc(F)c3)no2)n1	i
Cc1ccc(NC(=O)CSc2nc(-c3ccco3)cc(C(F)(F)F)n2)cc1C	-29%
Cc1ccc(CN2CCCC23Cc2ccccc2CNC3=O)cc1 (configuration not stated)	10µM*
CCOC(=O)N1CCc2c(sc(NCc3sccc3C)c2C(=O)Nc2cc(Cl)ccc2OC)C1	-19%
O=C(c1ccc(Cl)cc1)N(CC1CCOC1)C1CC1 (configuration not stated)	i[5.79 µM]
FC(F)(F)c1ccc(-c2noc([C@@H]3Cc4nc[nH]c4CN3Cc3cc4ccccc4o3)n2)cc1	8.9µM*
Cc1ccc(C(=O)N2CCC3(CC2)NC(=O)N(Cc2ccccc2)C3=O)cc1F	10%
CC(C)CNC(=O)N1CCC(c2nc(CCOCC3CCOCC3)no2)C1 (configuration not stated)	-20%
Cc1cccc(-c2cnc3[nH]cc(CC(N)=O)c3c2)c1	i
